# The list is not random: actives were taken first. Their share in the collection is about 12%.
# Sfp PPTase inh = qHTS Assay for Inhibitors of Bacillus subtilis Sfp phosphopantetheinyl transferase (PPTase); Biochemical Sfp PPTase activity, qHTS; 4'-phosphopantetheinyl transferase ffp (Bacillus subtilis), Q9F4F7; 310,000 tested, 3.5% active; Potency, µM, inactives show largest response in the series, negative = inhibition, usual class: inhibitors;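 further: the enzyme is Sfp with the accession as filed and its product quenches rhodamine fluorescence; 0% = enzyme reaction without inhibitor and -100% = no enzyme wells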
#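 Fluorescence-quenching assay: 15 nM Sfp-PPTase preincubated 15 min at room temperature with compound, then 5 uM rhodamine-CoA and 12.5 uM BHQ-2-labelled YbbR peptide added. Fluorescence (ex 525/em 598 nm) read at start and after 30 min; difference gives rate.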
# HP1b binding inh = HTS for Inhibitors of HP1-beta Chromodomain Interactions with Methylated Histone Tails. Chromobox protein homolog 1 (Homo sapiens), P83916. AlphaScreen HP1-beta / biotin-H3K9me3 peptide binding. Potency, µM (series often up to 114 µM), without a hit: at the top dose activity change, negative = inhibition, most hits filed as inhibitors. 390,000 tested, 0.56% active; further: nearly all actives have a fitted effect of over 70% in size
# Target sequence (P83916 whole entry, looked up): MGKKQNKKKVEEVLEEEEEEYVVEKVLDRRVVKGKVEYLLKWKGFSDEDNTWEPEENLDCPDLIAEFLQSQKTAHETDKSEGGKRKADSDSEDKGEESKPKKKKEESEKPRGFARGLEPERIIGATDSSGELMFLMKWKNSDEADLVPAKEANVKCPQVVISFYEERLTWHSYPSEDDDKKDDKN
#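 Compound inhibition of the preformed complex between 50 nM HP1-beta and 50 nM biotinylated H3K9me3 peptide was read by AlphaScreen. Buffer was PBS pH 7.4 with 0.01% Tween-20. Incubations ran 30 min at room temperature, with 10 ug/mL donor/acceptor beads.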
# G9a inh = qHTS Assay for Inhibitors of Histone Lysine Methyltransferase G9a; Histone-lysine N-methyltransferase EHMT2 (Homo sapiens), Q96KQ7; G9a H3K9 monomethylation, AlphaScreen, 2 h; Potency, µM (titrated, usually from 102 µM), for the others: top-dose activity, negative = inhibition, actives largely listed as inhibitors; 350,000 tested, 8.8% active; AID 504332, 2011; further: on the % scale 0 is the no-effect control and ±100 the full control effect; nearly all actives have a fitted effect of over 75% in size
# Target sequence (Q96KQ7 913-1193 limits assumed): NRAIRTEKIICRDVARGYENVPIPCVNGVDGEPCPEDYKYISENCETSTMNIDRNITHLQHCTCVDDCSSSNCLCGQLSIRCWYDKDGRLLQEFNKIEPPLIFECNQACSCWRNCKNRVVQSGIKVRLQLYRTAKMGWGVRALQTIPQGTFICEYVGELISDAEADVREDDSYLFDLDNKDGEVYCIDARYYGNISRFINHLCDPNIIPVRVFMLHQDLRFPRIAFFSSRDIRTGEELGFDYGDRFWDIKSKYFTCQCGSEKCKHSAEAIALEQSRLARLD
#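 Methyltransferase reactions run at room temperature for 2 h (20 nM enzyme, 500 nM biotin-H3K9 peptide, 20 uM SAM) after a 15 min compound preincubation; product detected by AlphaScreen beads and anti-H3K9me1 antibody.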
# JMJD2A Tudor = qHTS Assay for Inhibitors of JMJD2A-Tudor Domain; AlphaScreen JMJD2A-Tudor / H3K4me3 peptide binding; Potency, µM (series often up to 114 µM), without a hit: at the top dose activity change, negative = inhibition, usual class: inhibitors; 390,000 tested, 4.4% active; AID 504339, 2011; further: on the % scale 0 is the no-effect control and ±100 the full control effect; nearly all actives have a fitted effect of over 50% in size
# BAZ2B inh = qHTS Assay for Inhibitors of BAZ2B. Potency, µM (top dose mostly 114 µM), without a hit: top-dose activity change, negative = inhibition, actives largely listed as inhibitors. AlphaScreen BAZ2B-H3K14Ac peptide displacement. 360,000 tested, 4.4% active; further: on the % scale 0 is the no-effect control and ±100 the full control effect; nearly all actives have a fitted effect of over 60% in size
#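 Complex of BAZ2B and biotin-H3K14Ac (50 nM apiece) forms over 30 min at RT, then faces library compounds up to 110 uM for another 30 min; AlphaScreen beads added, 20 min dark incubation, luminescence read.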
# Starred values were filed as active, the others as inactive; ? = inconclusive; nt = not tested or not shown; ! = a repeat was not active; [ ] = dose if it differs, or a comment. The call rests on the fitted dose curve; in most records, active means well fitted curve in the direction sought with a large enough effect; inconclusive means small, poorly fitted or top-dose-only effect, or another doubt; inactive means no such curve, though single readings can be large; an effect the other way counts as inactive or inconclusive. Potency means the concentration at half of the fitted maximal effect.
SMILES,Sfp PPTase inh,HP1b binding inh,G9a inh,JMJD2A Tudor,BAZ2B inh
CN(C)c1ccc(NC(=O)c2sc3nc4c(cc3c2N)N2CCC4CC2)cc1,nt,14%,5µM*,-19%,?
CCC(C)N1C(=O)/C(=C/c2ccc3c(c2)CCN3CCCCl)C(=O)NC1=S (centres undefined),?,?,13µM*,50µM*,50µM*
C[C@H]1C=CC(=O)O[C@H]1c1ccccc1,10%,43%,nt,8%,nt
ClC1=C(Cl)C(Cl)=C(Cl)C1=C/C=C/c1ccccc1,-9%,6.3µM*,3.2µM*,5.6µM*,3.5µM*
Cc1oc(-c2ccccc2Cl)nc1CN1C(=O)CN=C(c2ccccc2)c2ccccc21,-19%,4%,40µM*,?,?
C/C(=N/OC(=O)N(C)C)c1ncc(C(F)(F)F)cc1N1CCOCC1,1%,56%,-3%[12.7 µM],-3%,0%
Fc1ccccc1CNC1CN2CCC1CC2 (centres undefined),10%,-3%,?,40µM*,-14%
O=[N+]([O-])c1ccc(N2CCCCCC2)c2ncccc12,?,?,25µM*,16µM*,14µM*
CC(C)COC(=O)OCN1C(=O)CN(CCN2CC(=O)N(COC(=O)OCC(C)C)C(=O)C2)CC1=O,18%,48%,13µM*!,-7%,1%
COc1ccc2nc(/N=C/c3c(O)n(-c4cccc(Cl)c4)c(=O)[nH]c3=O)sc2c1,-20%,22%,nt,?,-10%
Cn1cccc1/C=C1/C(=O)NC(=O)N(Cc2ccccc2)C1=O,-9%,10%,?,-34%,45µM*
CN(C)C(=O)Oc1cccc2c(OC(=O)N(C)C)cccc12,16%,32%,?,-2%,7%
O=C(O)c1ccc2c(c1)C1C(Cl)C(Sc3ccccc3[N+](=O)[O-])CC1C(c1cccc([N+](=O)[O-])c1)N2 (centres undefined),?,40µM*,20µM*,-22%[11.4 µM],18µM*
CC(C)CC(NP(=O)(O)O[C@@H]1O[C@@H](C)[C@H](O)[C@@H](O)[C@H]1O)C(=O)NC(Cc1c[nH]c2ccccc12)C(=O)O (some centres undefined),nt,nt,49%[59 µM],nt,nt
CN(C)CC1CCCCC1OC(=O)Cc1ccc(Cl)c([N+](=O)[O-])c1 (centres undefined),-6%,?,?,14µM*,?
CCN(CC)C(=O)c1ccc2c(c1)C1C=CCC1C(C(=O)O)N2 (centres undefined),11µM*,28µM*,1.6µM*,11µM*,25µM*
O=[N+]([O-])c1ccc([As](=O)(O)O)cc1,5%,nt,?,nt,nt
COc1cc(CN2CCc3nc(N4CCN(c5ccccc5F)CC4)ncc3C2)ccc1OC(C)C,nt,19%,-14%[59 µM],-22%,?
CN(C(=O)CNC(=O)OCc1ccccc1)c1ccc(Br)cc1C(=O)c1ccccc1Cl,10%,20%,23%[59 µM],-14%,-11%
Cc1ccc(-n2c(-c3cccs3)nc3ccccc3c2=O)cc1,-2%,13%,8%[59 µM],-4%,8%
O=C1NC(=S)NC(=O)C1c1ccccc1,nt,?,nt,50µM*,nt
C[N+]1=Cc2cc3c(cc2CC1)OCO3,-6%,nt,nt,nt,nt
O=C(CSc1oc(-c2ccccc2)nc1S(=O)(=O)c1ccc(Cl)cc1)Nc1ccc(F)cc1,nt,34%,?,7%,1%
CC12C=CC(=O)C=C1CCC1C2=CCC2(C)C1CC[C@@H]2C(=O)CN1CCN(c2cc(N3CCCC3)nc(N3CCCC3)n2)CC1 (some centres undefined),?,nt,13µM*,nt,nt
Cc1cc(C(=O)CS(=O)c2ccc(F)cc2)cc(C)c1OC(=O)N(C)C (centres undefined),?,34%,40µM*,-7%,-13%
SMILES,Sfp PPTase inh,HP1b binding inh,G9a inh,JMJD2A Tudor,BAZ2B inh
CC1=CC(=O)OC2CC3OC4C[C@@H](C)C5OC6CC7O[C@]8(C)C/C=C\C9OC%10CC%11OC(CC(C)CO)CC(O)[C@]%11(C)OC%10CC9OC8C[C@]7(C)O[C@]6(C)CCC5OC4C[C@]3(C)OC12 (some centres undefined),11%,23%,3%[12.7 µM],-6%,-14%
CCC(=O)O[C@@](Cc1ccccc1)(c1ccccc1)[C@@H](C)CN(C)C,8%,nt,25%[21.5 µM],nt,nt
CCCCn1c(O)c(C(C)=NCCN2CCOCC2)c(=O)[nH]c1=O,21%,35%,22µM*,-9%,13%
CC(Oc1cc2oc(=O)c3c(c2cc1Cl)CCCC3)C(=O)NCc1ccccn1 (centres undefined),-5%,6%,?,-32%,-7%[57.1 µM]
Cc1cccc(OCC(=O)N2CCN(CCc3ccccn3)CC2)c1,nt,35%,1%[59 µM],-3%,-22%
CN1CN(c2ccccc2)C2(CCN(CCCSc3ccccc3NC(=O)/C=C/c3ccccc3)CC2)C1=O,nt,?,nt,40µM*,nt
O=[N+]([O-])c1cc(-c2ccc([As](=O)(O)O)cc2)ccc1[As](=O)(O)O,-2%,nt,50µM*,nt,?
O=C(OC1Cc2c(O)cc(O)cc2OC1c1cc(O)c(O)c(O)c1)c1cc(O)c(O)c(O)c1 (centres undefined),18µM*,nt,nt,nt,nt
O=C1NC(=O)N(Cc2ccccc2Cl)C(=O)/C1=C/N1CCOCC1,10µM*,39%,?,-13%,-2%
COc1ccc(OC)c(CN2CCN(C(=O)Cc3ccccc3)CC2)c1,-40%,?,5µM*,18µM*,?
O=c1c2ccccc2cnn1Cc1n[nH]c(=S)n1C1CC2CCC1C2 (centres undefined),1%,19%,-132%[59 µM],3.2µM*,-9%
O=C(OCC(=O)c1ccc([N+](=O)[O-])cc1)/C(=C/c1ccc(Cl)cc1)NC(=O)c1ccccc1,?,44%,7.9µM*,-13%,-11%
COCCNC(=O)Cn1cc(C=C2C(=O)NC(=O)NC2=O)c2ccccc21,15%,38%,6%,-6%,-3%
CC1CN1P(=S)(c1ccccc1)N1CC1C (centres undefined),nt,0%,nt,-16%,nt
CC1CCCCN1CC(=O)c1ccc2cc[nH]c2c1 (centres undefined),-19%,15%,32µM*,-28%,-10%
COC(=O)C1=C(c2ccc(F)cc2F)C[C@@H]2CC[C@H]1N2C(=O)NCc1ccc(F)cc1,nt,17%,-7%[2.33 µM],?,8%

# Source: PubChem (National Center for Advancing Translational Sciences (NCATS))
